Source: paper PMC4336329 (PLoS ONE, 2015)
Among all 310,000 compounds or so, about 14,000 (4.5%) showed an effect of 50% or more. Effects have a minus sign here. The entries come from a sample that favours strong results as a whole.

Biological target: human ether-à-go-go-related gene (hERG) potassium channel (human, UniProt Q12809)
Assay: primary screen, population patch clamp on CHO cells stably expressing hERG; higher = less effect of the substance
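Note: peak tail current of the secondary pulse compared with the same well before compound.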

human ether-à-go-go-related gene (hERG) potassium channel, sequence (Q12809 whole entry, looked up): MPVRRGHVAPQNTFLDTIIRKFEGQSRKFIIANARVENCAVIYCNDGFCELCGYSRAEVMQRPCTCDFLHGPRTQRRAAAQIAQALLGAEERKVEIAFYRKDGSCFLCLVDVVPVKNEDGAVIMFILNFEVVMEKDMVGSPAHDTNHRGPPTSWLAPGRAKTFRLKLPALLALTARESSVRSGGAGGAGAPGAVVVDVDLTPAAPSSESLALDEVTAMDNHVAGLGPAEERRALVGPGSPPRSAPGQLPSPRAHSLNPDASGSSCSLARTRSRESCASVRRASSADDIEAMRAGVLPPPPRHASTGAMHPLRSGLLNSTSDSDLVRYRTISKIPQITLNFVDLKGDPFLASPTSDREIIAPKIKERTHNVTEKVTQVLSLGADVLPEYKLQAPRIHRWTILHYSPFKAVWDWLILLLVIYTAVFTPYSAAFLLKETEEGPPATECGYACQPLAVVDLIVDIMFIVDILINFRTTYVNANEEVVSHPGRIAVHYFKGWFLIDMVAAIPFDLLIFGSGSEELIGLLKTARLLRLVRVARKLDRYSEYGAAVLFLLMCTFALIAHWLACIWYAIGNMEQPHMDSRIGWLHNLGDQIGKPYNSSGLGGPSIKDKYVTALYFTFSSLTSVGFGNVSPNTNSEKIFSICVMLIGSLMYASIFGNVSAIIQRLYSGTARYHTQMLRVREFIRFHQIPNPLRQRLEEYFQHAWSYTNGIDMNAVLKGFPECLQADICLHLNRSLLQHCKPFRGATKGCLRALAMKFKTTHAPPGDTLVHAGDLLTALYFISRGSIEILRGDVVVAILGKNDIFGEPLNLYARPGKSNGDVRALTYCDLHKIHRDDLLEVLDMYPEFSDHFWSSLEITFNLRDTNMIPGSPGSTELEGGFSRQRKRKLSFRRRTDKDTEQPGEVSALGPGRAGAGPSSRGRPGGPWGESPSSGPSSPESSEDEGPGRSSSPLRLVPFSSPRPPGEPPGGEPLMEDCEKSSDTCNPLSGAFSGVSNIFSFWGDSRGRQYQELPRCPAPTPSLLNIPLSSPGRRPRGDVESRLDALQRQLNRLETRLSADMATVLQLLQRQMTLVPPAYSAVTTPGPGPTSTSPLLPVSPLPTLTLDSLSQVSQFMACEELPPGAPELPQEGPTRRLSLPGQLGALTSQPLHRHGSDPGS

Row | SMILES | hERG current change (%, negative = inhibition) at 10uM [%]
1 | O=C(c1cc(-c2ccccc2)nc2ccccc12)N1CCCC1 | 2.55
2 | COc1ccc(C2=NOC(Cn3nc(C(=O)NCc4ccco4)cc3-c3ccccc3)C2)cc1 (stereo not shown) | -68.2
3 | CCn1c(CSc2nc3ccccc3s2)nnc1SCC(=O)c1ccc(O)cc1O | 12.2
4 | O=C(O)CCC(=O)N1CCN(c2ccc(C(=O)c3ccc(F)cc3)cc2)CC1 | 0.927
5 | CC(C)C(NS(=O)(=O)/C=C/c1ccccc1)C(=O)NCc1ccc(F)cc1 (stereo not shown) | 25.3
6 | CC(C)Cc1nc(SCC(=O)NCC2CCCO2)c2c(=O)n(C)c(=O)n(C)c2n1 (stereo not shown) | -0.141
7 | COc1ccccc1C(=O)COC(=O)CSC(C)C(=O)Nc1cc(C)on1 (stereo not shown) | -13.7
8 | COC(=O)COc1ccc(/C=C2/NC(=O)N(CC(=O)OC)C2=O)cc1 | 12.3
9 | O=C(COC(=O)c1cc(=O)c2ccccc2o1)NCC1CCCCC1 | 6.26
10 | N#CCc1c(C#N)c(N)nc(N2CCN(C=O)CC2)c1C#N | -10.8
11 | Cc1c(/C=N/n2cnnc2)c2ccccc2n1C | 1.25
12 | CCn1cc(C(=O)NCCCN(CC(C)C)CC(C)C)c(=O)c2cc(S(=O)(=O)N(C)C3CCCCC3)ccc21 | -69.6
13 | CCCOc1ccc(S(=O)(=O)NCCN2CCOCC2)c2ccccc12 | -23.3
14 | O=C(COc1ccc(Cl)cc1)Nc1c(-c2cccs2)nc2ccccn12 | -14.4
15 | O=C(NCc1cccnc1)c1cccn2c(=O)c3sccc3nc12 | -63.2
16 | O=C(CCN1CCN(Cc2ccccc2)CC1)Nc1cccc(Cl)c1 | -70.6
17 | Cc1c(Cl)ccc2c(C(=O)NC(C)c3ccncc3)cc(-c3ccncc3)nc12 (stereo not shown) | -59.3
18 | Cc1cc(C)c2nc(-c3ccccn3)cc(C(=O)Nc3ccc(S(=O)(=O)Nc4onc(C)c4C)cc3)c2c1 | -2.33
19 | Cc1ccc(OCc2nnc(SCc3ccc(C#N)cc3)n2-c2ccc(C)cc2)cc1 | -29.6
20 | COc1ccc(CNC(=O)[C@@H]2CC=C[C@@H]3CCN(Cc4ccc(Cl)c(Cl)c4)C(=O)[C@@H]32)cc1 | -8.85
21 | COc1ccc(F)cc1S(=O)(=O)Nc1ccc2c(c1)OCO2 | 6.15
22 | COc1cc2ccccc2cc1C(=O)OCC(=O)N(C)c1c(N)n(Cc2ccccc2)c(=O)[nH]c1=O | 3.29

Row | SMILES | hERG current change (%, negative = inhibition) at 10uM [%]
23 | Cn1c(CCN2CCCCC2)nc2cc(NC(=O)COc3ccccc3)ccc21 | -78
24 | CC(C)[C@H](NC(=O)c1cccc(S(=O)(=O)N2CCCC2)c1)c1nc2ccccc2[nH]1 | 9.05
25 | COc1cc(N2Cc3ccccc3C2)ccc1C=O | -3.61
26 | COCCCNC(=O)c1ccccc1Sc1ccc(NC(C)=O)nc1 | 25.8
27 | COc1ccc(Nc2nc(NC(C)(C)C)nc(N3CCOCC3)n2)c(OC)c1 | -25.3
28 | Cc1ccc(Cl)cc1N1CCN(Cc2nnnn2Cc2ccco2)CC1 | -37.9
29 | CS(=O)(=O)N(CC(=O)N1CCN(Cc2ccccc2)CC1)c1cccc(F)c1 | -36.3
30 | O=c1n(Cc2ccccc2F)c2ccccc2n1Cc1ccccc1F | 19.4
31 | O=S(=O)(c1ccc(Br)cc1)N1CCCN(Cc2cccc(F)c2)CC1 | -17.9
32 | CC(C)c1ccc(OCC(=O)Nc2ccccc2C(=O)N2CCOCC2)cc1 | -18.9
33 | O=C(CSc1nc(Nc2ccccc2)nc(N2CCOCC2)n1)Nc1ccc([N+](=O)[O-])cc1 | 9.65
34 | O=C(CSc1nnc(-c2ccco2)o1)NC1CC2CCC1C2 (stereo not shown) | -2.05
35 | CCN(CC(=O)Nc1c(F)cccc1F)C(=O)c1ccc2c(c1)S(=O)(=O)N=C1CCCCCN12 | 9.69
36 | Cc1cccc(OCC(=O)N2CCN(c3nnc(-c4ccccc4)c4ccccc34)CC2)c1 | -69.7
37 | CCCc1ccc(-c2cc(C(=O)NN3CCOCC3)c3ccccc3n2)cc1 | -3.8
38 | CC(C)N1CCN(Cc2cc3c(cc2Cl)OCO3)CC1CCO (stereo not shown) | -2.34
39 | CSc1nc(NCc2ccco2)c2ccccc2n1 | 2.5
40 | Cc1c(OCC(=O)N2C[C@H]3C[C@@H](C2)c2cccc(=O)n2C3)ccc2c3c(c(=O)oc12)CCCC3 | -13.5
41 | CCOc1ccc(C(=O)N2CCCC2)cc1 | 5.24
42 | Cc1cccc(Nc2nc(N)nc(CN3CCN(c4ccccc4)CC3)n2)c1 | -54.5
43 | CCc1c(C)nc2ncnn2c1N1CCCC(C(=O)NCCc2ccc(OC)cc2)C1 (stereo not shown) | -19.6
44 | C=CCOc1ccc(CN(C)C(=O)C2CCCO2)cc1 (stereo not shown) | 2.34

Row | SMILES | hERG current change (%, negative = inhibition) at 10uM [%]
45 | COC(=O)[C@@]1(Cc2ccc(OC)cc2)[C@H]2c3cc(C(=O)N(C)C)n(CCc4ccc(OC)c(Br)c4)c3C[C@H]2CN1C(=O)c1ccccc1 | 11.4
46 | c1ccc(-c2ccc3nnnn3n2)cc1 | 5.72
47 | CCOc1ccc2oc(C(=O)NCC3CCCO3)c(C)c2c1 (stereo not shown) | 11
48 | O=C(NCc1cccnc1)C(=O)Nc1nc2ccccc2s1 | 3.9
49 | COC(=O)/C(=C/N(C)C)C(=O)N1CCN(c2ccc(Cl)c(Cl)c2)CC1 | -25
50 | CC(=O)N(c1ccccc1)c1nc(C)cc(C)c1C#N | 12.1
51 | Fc1ccccc1N1CCN(C2CCCN(Cc3ccccc3C(F)(F)F)C2)CC1 (stereo not shown) | -5.91
52 | Cc1cccc(OCC(O)CN2CCOCC2)c1.Cl (stereo not shown) | 10.9
53 | O=C(Nc1nnc(-c2ccco2)o1)c1cccc(N2C(=O)CCC2=O)c1 | 7.91
54 | CC(=O)c1cn(CC(=O)NCc2cccnc2)c2ccccc12 | 3.67
55 | O=C(Nc1ccc(Cl)cc1C(F)(F)F)C(Sc1cccc[n+]1[O-])c1ccccc1 (stereo not shown) | -81.3
56 | Oc1ccccc1-[n+]1c(-c2ccccc2)cc(-c2ccccc2)cc1-c1ccccc1.[O-][Cl+3]([O-])([O-])[O-] | -71.2
57 | CCCN(CCC)CC(O)COc1ccc([N+](=O)[O-])cc1 (stereo not shown) | -77.1
58 | O=C(COC(=O)c1cc2c(s1)CCCC2)NCc1ccccc1Cl | 1.44
59 | CCC(NC(=O)c1ccccc1NC(=O)c1ccco1)C(=O)NNC(=O)c1ccncc1 (stereo not shown) | 8.86
60 | CCn1c(CNC(=O)COc2ccc(C(C)C)cc2)nnc1SCC(=O)Nc1ccc(F)cc1 | -49.4
61 | CN1CCc2c(sc(NC(=O)Cc3ccccc3)c2C(N)=O)C1.Cl | -16.2
62 | C=CCCC1(C)C(=O)N(c2ccccc2)c2ccccc21 (stereo not shown) | -3.56
63 | CCCN(CC(=O)Nc1ccccc1OC)C(=O)Cc1ccc2c(c1)CCC2 | -18.1
64 | CCOC(=O)Cn1c(S(=O)(=O)Cc2ccccc2Cl)nc(-c2ccccc2)c1-c1ccccc1 | -6.2
65 | CCC(=O)Nc1cc(-c2nn(CC(=O)N3CCCCC3)c(=O)c3ccccc23)ccc1N1CCOCC1 | 3.05
66 | CN(Cc1ccccc1Cl)C(=O)C1CCC(=O)N(CCc2cccc(F)c2)C1 (stereo not shown) | -52.5

Row | SMILES | hERG current change (%, negative = inhibition) at 10uM [%]
67 | COc1cccc(C(=O)NN2C(=S)N(c3ccccc3)C(=O)C2CC(N)=O)c1 (stereo not shown) | 16.2
68 | COC(=O)CCC(=O)OC1(C)C(=O)C2=CN(CC3CC3)C(c3ccc(OC)cc3)=CC2=C(Br)C1=O (stereo not shown) | 4.74
69 | CCc1cc2c3c(c1)C(C)CC(C)(C)N3C(=O)C2=O (stereo not shown) | -15.6
70 | CC12CCC(C(=O)NNC(=O)c3ccc(F)cc3)(OC1=O)C2(C)C (stereo not shown) | 24.6
71 | O=C(OCc1ccc(Br)cc1)c1ccncc1 | 5.25
72 | CN(Cc1cccc2cnccc12)C(=O)CCc1nnc(CCc2ccccc2)o1 | -44.7
73 | CC1(C)CC(=O)c2cc(OCC(=O)NCCN3CCOCC3)ccc2O1 | 22.7
74 | O=C(OCn1ncc(Cl)c(Cl)c1=O)c1ccc(F)cc1 | -3.74
75 | O=C(CN1CCN(c2ccc(F)cc2)CC1)Nc1ccc2c(c1)OCCO2 | 4
76 | CCC(=O)c1ccc(OCC(O)Cn2nc(C)cc2C)cc1 (stereo not shown) | -7.44
77 | O=C(CN1CCCCCC1)N/N=C/c1ccc(Cl)c(Cl)c1 | -60
78 | CC(=O)Nc1ccc(NC(=O)C(C)OC(=O)C(C)SCC(=O)Nc2ccc(F)cc2)cc1 (stereo not shown) | 12
79 | O=C(CSc1cccc2cccc(Cl)c12)OCC(=O)N1CCN(C(=O)c2ccco2)CC1 | -69.2
80 | CN1CCN(C(=O)/C(=C/c2ccc([N+](=O)[O-])cc2)NC(=O)c2ccccc2)CC1 | -81.5
81 | Cc1cccc(/C(N)=N/OC(=O)COc2ccc(Cl)c(C)c2)c1 | 13.2
82 | CCC(=O)OCC(=O)Nc1cc(S(=O)(=O)N(C)C)ccc1Cl | 17.1
83 | O=C(O)C1C2C=CC(C2)C1C(=O)Nc1cccc(C(F)(F)F)c1 (stereo not shown) | 8.95
84 | CC(=O)c1ccc(-c2nnc(CCC(=O)N(C)Cc3cccc4cnccc34)o2)s1 | -81.4
85 | Cn1c(N2CCOCC2)nc2c1c(=O)n(Cc1ccc(Cl)c(Cl)c1)c(=O)n2C | -50.5
